Records with an inconclusive call do not appear. Where a call stands in place of a potency, no number is given. Unmarked numbers belong to inactive results. Calls of active or inactive are those of the source. Calls follow the shape of the dose curve; as a rule, active = well fitted inhibition curve with a large enough effect; inconclusive = small, poorly fitted or top-dose-only effect, or effect the other way; inactive = flat fitted curve, though single readings scatter.

Drawing on PubChem BioAssay AID1570 (National Center for Advancing Translational Sciences (NCATS), 2009), this text covers Potency and activity, negative = inhibition for 9 compounds.

In this assay the target is Thyroid hormone receptor beta (Homo sapiens) (UniProt P10828). In words: Concentration Response Confirmation Assay for Inhibitors of the Interaction of Thyroid Hormone Receptor and Steroid Receptor Coregulator 2, Fluorescein Fluoroprobe. To be noted: TRbeta LBD / fluorescein-SRC2 peptide, fluorescence polarization, 5 h; series mostly up to 92.2 µM. In outline: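 Fluorescence polarization with 0.6 uM TRbeta ligand-binding domain and 20 nM fluorescein-SRC2 peptide in Tris buffer containing 1 uM T3 and 5% DMSO. Read after 5 h at ambient temperature (ex 480/em 535); data normalized to unbound and bound controls, giving concentration-response potencies.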
Thyroid hormone receptor beta (Homo sapiens), sequence (P10828 whole entry, looked up, the tested form may be a part): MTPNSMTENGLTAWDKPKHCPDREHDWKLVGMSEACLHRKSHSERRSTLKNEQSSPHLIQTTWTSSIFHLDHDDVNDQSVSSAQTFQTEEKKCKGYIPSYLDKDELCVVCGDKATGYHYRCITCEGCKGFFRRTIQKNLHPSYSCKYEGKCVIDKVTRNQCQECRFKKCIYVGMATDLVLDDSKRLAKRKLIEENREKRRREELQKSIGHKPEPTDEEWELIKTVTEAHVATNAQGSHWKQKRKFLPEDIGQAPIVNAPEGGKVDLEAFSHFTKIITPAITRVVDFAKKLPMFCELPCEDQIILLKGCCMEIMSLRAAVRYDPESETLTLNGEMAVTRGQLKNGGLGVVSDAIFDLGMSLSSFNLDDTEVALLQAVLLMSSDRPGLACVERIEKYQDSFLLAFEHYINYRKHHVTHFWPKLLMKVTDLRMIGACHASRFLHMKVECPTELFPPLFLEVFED
On the technique in general: Fluorescence polarisation rises when a labelled molecule tumbles more slowly, as on binding a larger partner.
As for `CN(C(=S)Nc1cccnc1)c1ccc(O)cc1`, the Potency result was “inactive”.
With `CCc1ccc2c(c1)c1nc(C)sc1n2CC`, the Potency result is “inactive”.
As for `CCN(CC)S(=O)(=O)c1cccc(N=NC2=C(O)CCCC2=O)c1`, the activity, negative = inhibition was -3.56% [at 0.0112 µM].
Consider `CCOc1cc(C(c2c(C)[nH][nH]c2=O)c2c(C)[nH][nH]c2=O)ccc1OC(=O)c1cccc([N+](=O)[O-])c1`, for which the Potency is 15.8 µM (active).
Take `Cn1c(=O)[nH]c2nnc(-c3ccc(Cl)c(Cl)c3)nc2c1=O`: the Potency result was “inactive”.
On the same count and under the same terms, the result for `Cn1cc[nH]c1=S` reads “inactive”; that for `O=C(O)/C=C/C(=O)Nc1ccc(OC(F)(F)F)cc1Br`, 50.1 µM (active); that for `CCOC(=O)c1cnc2nc(NCc3ccc(OC)c(OC)c3)[nH]n2c1=O`, “inactive”.
Turning to `Cc1cc(C)cc(OCC(=O)NCCc2nc3ccccc3[nH]2)c1`, the Potency entry was “inactive”.
